Measured values reported in PubChem BioAssay AID1159580 (chemical genetic matrix, 2015).
Where “and” joins values, the source holds several entries; their conditions need not be identical. Identical values can stand only once. About 2,000 (36%) of roughly 5,500 compounds were called active. Another 18% or so got no clear call; they are omitted. No stated cut-off is given here; in the data, active means normalized growth mostly below about 0.91 (no sharp cut-off); inconclusive means no clear call, values can overlap the other calls; inactive means mostly above about 0.92. The list shows a part of the results.

Test: chemical genetic growth profiling, strain panel (AID 1159580);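 further: tested at 20 µM; growth read once vehicle control cultures reached saturation at 30 °C; 1 = growth at the plate median or of vehicle wells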
Conditions: S. cerevisiae deletion strains, growth OD

Measured: normalized growth

CC1=CC(=O)CC(C)(C)C1(O)/C=C/C(C)=C\C(=O)O (stereo not given)
inactive: locus YAL013W, strain DEP1, stronger effect = lower value 0.986 | locus YAL021C, strain ccr4, stronger effect = lower value 0.996 | locus YAL026C, strain drs2, stronger effect = lower value 1.03 | locus YAL030W, strain snc1, stronger effect = lower value 1.02 | locus YBL061C, strain skt5, stronger effect = lower value 1.02 | locus YBR009C, strain hhf1, stronger effect = lower value 1.01 | locus YBR021W, strain FUR4, stronger effect = lower value 1.02 | locus YBR023C, strain chs3, stronger effect = lower value 1.03 | locus YBR171W, strain sec66, stronger effect = lower value 1.02 | locus YBR229C, strain ROT2, stronger effect = lower value 0.948 | locus YBR231C, strain swc5, stronger effect = lower value 1.03 | locus YBR279W, strain paf1, stronger effect = lower value 1.01 | locus YCL011C, strain gbp2, stronger effect = lower value 1.02 | locus YCL016C, strain dcc1, stronger effect = lower value 1.01 | locus YCL029C, strain bik1, stronger effect = lower value 0.973 | locus YCL069W, strain vba3, stronger effect = lower value 1.01 | locus YCR088W, strain abp1, stronger effect = lower value 1.03 | locus YDL005C, strain med2, stronger effect = lower value 1.03 | locus YDL035C, strain GPR1, stronger effect = lower value 0.981 | locus YDL040C, strain nat1, stronger effect = lower value 1.02 | locus YDL074C, strain BRE1, stronger effect = lower value 0.985 | locus YDL101C, strain DUN1, stronger effect = lower value 0.987 | locus YDL134C, strain PPH21, stronger effect = lower value 0.984 | locus YDL185W, strain tfp1, stronger effect = lower value 0.953 | locus YDL192W, strain arf1, stronger effect = lower value 0.983 | locus YDR001C, strain nth1, stronger effect = lower value 1.03 | locus YDR069C, strain doa4, stronger effect = lower value 1.04 | locus YDR101C, strain arx1, stronger effect = lower value 1.01 | locus YDR137W, strain rgp1, stronger effect = lower value 1.01 | locus YDR150W, strain NUM1, stronger effect = lower value 0.979 | locus YDR159W, strain sac3, stronger effect = lower value 1.03 | locus YDR162C, strain NBP2, stronger effect = lower value 0.979 | locus YDR195W, strain ref2 1.03 | locus YDR297W, strain sur2, stronger effect = lower value 1.03 | locus YDR318W, strain mcm21, stronger effect = lower value 0.979 | locus YDR334W, strain swr1, stronger effect = lower value 1.02 | locus YDR335W, strain msn5, stronger effect = lower value 1.03 | locus YDR388W, stronger effect = lower value 0.985 | locus YDR392W, strain spt3, stronger effect = lower value 1.01 | locus YDR502C, strain sam2, stronger effect = lower value 0.993 | locus YEL003W, strain gim4, stronger effect = lower value 1.02 | locus YEL037C, strain rad23, stronger effect = lower value 1.02 | locus YEL061C, strain CIN8 (second series), stronger effect = lower value 1.03 | locus YEL061C, strain CIN8, stronger effect = lower value 0.986 | locus YER015W, strain faa2, stronger effect = lower value 1.02 | locus YER016W, strain bim1, stronger effect = lower value 1.01 | locus YER110C, stronger effect = lower value 0.96 | locus YER111C, strain swi4, stronger effect = lower value 1.02 | locus YER155C, strain BEM2 (second series), stronger effect = lower value 1.05 | locus YER155C, strain BEM2, stronger effect = lower value 0.995 | locus YER167W, strain BCK2, stronger effect = lower value 0.988 | locus YFR010W, strain ubp6, stronger effect = lower value 1.04 | locus YGL078C, strain dbp3, stronger effect = lower value 0.987 | locus YGL086W, strain mad1, stronger effect = lower value 1 | locus YGL167C, strain pmr1, stronger effect = lower value 1.01 | locus YGL173C, strain kem1, stronger effect = lower value 1.01 | locus YGL227W, strain vid30, stronger effect = lower value 1.03 | locus YGL240W, strain doc1, stronger effect = lower value 1.03 | locus YGL248W, strain PDE1, stronger effect = lower value 0.977 | locus YGL253W, strain hxk2, stronger effect = lower value 1.03 | locus YGR078C, strain PAC10, stronger effect = lower value 0.983 | locus YGR135W, strain pre9, stronger effect = lower value 0.976 | locus YGR252W, strain gcn5, stronger effect = lower value 0.976 | locus YHR013C, strain ard1, stronger effect = lower value 1.03 | locus YHR027C, strain rpn1, stronger effect = lower value 1.02 | locus YHR030C, strain SLT2, stronger effect = lower value 0.988 and 1.01 | locus YHR079C, strain IRE1 (second series), stronger effect = lower value 0.974 | locus YHR079C, strain IRE1, stronger effect = lower value 0.974 | locus YHR094C, strain hxt1, stronger effect = lower value 0.966 | locus YHR129C, strain ARP1, stronger effect = lower value 0.989 | locus YHR142W, strain chs7, stronger effect = lower value 1.02 | locus YHR200W, strain rpn10, stronger effect = lower value 0.984 | locus YIL066C, strain RNR3, stronger effect = lower value 0.976 | locus YIL073C, strain SPO22, stronger effect = lower value 0.896 | locus YIL125W, strain kgd1, stronger effect = lower value 0.982 | locus YIR030C, strain dcg1, stronger effect = lower value 0.983 | locus YJL092W, strain hpr5, stronger effect = lower value 1.02 | locus YJL095W, strain BCK1 (second series), stronger effect = lower value 1.02 | locus YJL095W, strain BCK1, stronger effect = lower value 0.989 and 1.04 | locus YJL115W, strain asf1, stronger effect = lower value 1.03 | locus YJL129C, strain trk1, stronger effect = lower value 1.08 | locus YJL134W, strain LCB3, stronger effect = lower value 0.973 | locus YJL154C, strain vps35, stronger effect = lower value 1.02 | locus YJL164C, strain tpk1, stronger effect = lower value 1.01 | locus YJL166W, strain qcr8, stronger effect = lower value 1.04 | locus YJL168C, strain set2, stronger effect = lower value 0.982 | locus YJL187C, strain SWE1 (second series), stronger effect = lower value 0.972 | locus YJR043C, strain POL32, stronger effect = lower value 0.978 | locus YJR066W, strain TOR1, stronger effect = lower value 0.929 | locus YJR075W, strain HOC1, stronger effect = lower value 0.985 | locus YKL009W, strain mrt4, stronger effect = lower value 0.966 | locus YKL068W, stronger effect = lower value 0.973 | locus YKL085W, strain MDH1 (second series), stronger effect = lower value 0.983 | locus YKL085W, strain MDH1, stronger effect = lower value 0.983 | locus YKL160W, strain elf1, stronger effect = lower value 1.03 | locus YKR001C, strain vps1, stronger effect = lower value 0.975 | locus YKR026C, strain gcn3, stronger effect = lower value 1.03 | locus YKR091W, strain srl3, stronger effect = lower value 1.02 | locus YLL001W, strain dnm1, stronger effect = lower value 1.03 | locus YLL026W, stronger effect = lower value 1.02 | locus YLL041C, strain sdh2, stronger effect = lower value 1.02 | locus YLR027C, strain aat2, stronger effect = lower value 1.03 | locus YLR039C, strain RIC1, stronger effect = lower value 0.959 | locus YLR058C, strain SHM2, stronger effect = lower value 0.973 | locus YLR102C, strain apc9, stronger effect = lower value 0.974 | locus YLR113W, strain HOG1, stronger effect = lower value 1.07 | locus YLR221C, strain rsa3, stronger effect = lower value 1.01 | locus YLR258W, strain gsy2, stronger effect = lower value 1.02 | locus YLR262C, strain YPT6 (second series), stronger effect = lower value 1.04 | locus YLR262C, strain YPT6, stronger effect = lower value 0.941 | locus YLR268W, strain sec22, stronger effect = lower value 0.993 | locus YLR320W, strain mms22, stronger effect = lower value 1.02 | locus YLR330W, strain CHS5, stronger effect = lower value 0.992 | locus YLR342W, strain FKS1 (second series), stronger effect = lower value 0.984 | locus YLR342W, strain FKS1, stronger effect = lower value 1.03 | locus YLR357W, strain rsc2, stronger effect = lower value 1.02 | locus YLR370C, strain arc18, stronger effect = lower value 1.03 | locus YLR371W, strain rom2, stronger effect = lower value 0.952 | locus YLR384C, strain iki3, stronger effect = lower value 1.02 | locus YLR418C, strain cdc73, stronger effect = lower value 0.93 | locus YML016C, strain PPZ1, stronger effect = lower value 0.994 | locus YML032C, strain rad52, stronger effect = lower value 0.97 | locus YML120C, strain ndi1, stronger effect = lower value 1.02 | locus YML124C, strain tub3, stronger effect = lower value 0.976 | locus YMR058W, strain fet3, stronger effect = lower value 1.02 | locus YMR078C, strain ctf18, stronger effect = lower value 0.963 | locus YMR125W, strain sto1, stronger effect = lower value 1.06 | locus YMR129W, stronger effect = lower value 1.03 | locus YMR205C, strain PFK2, stronger effect = lower value 1.02 | locus YMR223W, strain ubp8, stronger effect = lower value 0.941 | locus YMR231W, strain pep5, stronger effect = lower value 1.01 | locus YMR307W, strain GAS1, stronger effect = lower value 1 | locus YNL067W, strain RPL9B, stronger effect = lower value 0.985 | locus YNL071W, strain lat1, stronger effect = lower value 1.03 | locus YNL153C, strain GIM3, stronger effect = lower value 0.987 | locus YNL183C, strain NPR1, stronger effect = lower value 0.99 | locus YNL209W, strain ssb2, stronger effect = lower value 1.02 | locus YNL233W, strain BNI4, stronger effect = lower value 0.997 | locus YNL248C, strain rpa49, stronger effect = lower value 1.02 | locus YNL250W, strain rad50, stronger effect = lower value 0.964 | locus YNL271C, strain bni1, stronger effect = lower value 0.978 | locus YNL298W, strain CLA4, stronger effect = lower value 0.983 | locus YNL307C, strain MCK1, stronger effect = lower value 0.973 | locus YNL322C, strain KRE1 (second series), stronger effect = lower value 1.02 | locus YNL322C, strain KRE1, stronger effect = lower value 0.987 | locus YNR049C, strain mso1, stronger effect = lower value 1.02 | locus YNR052C, strain pop2, stronger effect = lower value 0.989 | locus YOL012C, strain htz1 0.831 | locus YOL147C, strain pex11, stronger effect = lower value 0.971 | locus YOR001W, strain rrp6, stronger effect = lower value 1.01 | locus YOR061W, strain CKA2, stronger effect = lower value 0.951 | locus YOR069W, strain VPS5, stronger effect = lower value 0.992 | locus YOR070C, strain gyp1, stronger effect = lower value 1.01 | locus YOR080W, strain dia2, stronger effect = lower value 1.02 | locus YOR083W, strain WHI5, stronger effect = lower value 1.02 | locus YOR106W, strain vam3, stronger effect = lower value 1.04 | locus YOR136W, strain idh2, stronger effect = lower value 0.977 | locus YOR144C, strain elg1, stronger effect = lower value 0.97 | locus YOR184W, strain ser1, stronger effect = lower value 0.98 | locus YOR231W, strain MKK1, stronger effect = lower value 0.998 | locus YOR265W, strain rbl2, stronger effect = lower value 1.03 | locus YOR270C, strain vph1, stronger effect = lower value 1.08 | locus YOR290C, strain snf2, stronger effect = lower value 1.02 | locus YOR316C, strain cot1, stronger effect = lower value 0.971 | locus YPL051W, strain arl3, stronger effect = lower value 1.03 | locus YPL055C, strain LGE1, stronger effect = lower value 0.979 | locus YPL078C, strain atp4, stronger effect = lower value 1.03 | locus YPL106C, strain sse1, stronger effect = lower value 1.02 | locus YPL240C, strain hsp82, stronger effect = lower value 1.04 | locus YPL256C, strain CLN2, stronger effect = lower value 1.01 | locus YPR119W, strain clb2, stronger effect = lower value 0.968 | locus YPR141C, strain kar3, stronger effect = lower value 0.954 | locus YPR163C, strain tif3, stronger effect = lower value 0.967 | locus YPR167C, strain met16, stronger effect = lower value 0.958 | strain wtn01, stronger effect = lower value 1.03
